# Experimental data as given in PMC7862700, “An all-to-all approach to the identification of sequence-specific readers for epigenetic DNA modifications on cytosine”.
# Legend:
# Assay in all cases: DAPPL (digital affinity profiling via proximity ligation, sequencing); 10 mM Tris-HCl pH 7.5, 50 mM NaCl, 1 mM DTT, 4% glycerol, room temperature, 30 min; GST-TFs on glutathione beads, 16-mer random dsDNA library, 0.1% formaldehyde crosslink after washing; high values mean tight binding
# Settings in all cases: protein: recombinant; tags: N-terminal GST; dsDNA, one strand shown
# ERG = molecular target: T1, ERG (Homo sapiens, UniProt P11308 1-479)
# T1 sequence: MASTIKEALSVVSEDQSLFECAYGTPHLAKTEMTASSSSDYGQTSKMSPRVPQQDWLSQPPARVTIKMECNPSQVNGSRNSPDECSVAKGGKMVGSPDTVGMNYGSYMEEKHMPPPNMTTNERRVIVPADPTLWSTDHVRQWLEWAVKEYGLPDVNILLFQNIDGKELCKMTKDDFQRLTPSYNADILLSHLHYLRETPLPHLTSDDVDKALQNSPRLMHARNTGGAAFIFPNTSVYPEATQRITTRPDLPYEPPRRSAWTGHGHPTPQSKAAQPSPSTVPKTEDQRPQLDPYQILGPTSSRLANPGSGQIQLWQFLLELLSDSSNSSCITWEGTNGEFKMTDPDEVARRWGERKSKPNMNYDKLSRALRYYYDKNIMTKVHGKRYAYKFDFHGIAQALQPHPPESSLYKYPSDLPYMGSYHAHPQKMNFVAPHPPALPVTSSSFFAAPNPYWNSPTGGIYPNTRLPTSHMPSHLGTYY
# In short: (§1)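 A tag-only sample was pooled with DNA-barcoded human transcription factors that had been expressed in yeast as GST fusions and captured on glutathione beads. The pools were incubated for 30 min at room temperature with 200 nmole of a random double-stranded 16-mer DNA library in Tris/NaCl/DTT/glycerol buffer, then washed, crosslinked with 0.1% formaldehyde, proximity-ligated (BsaI/T4 ligase, 1 h, 37 °C), PCR-amplified and sequenced on an Illumina NextSeq500. Binding signal is each hexamer's read frequency for a factor divided by its frequency for the tag-only sample.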
# ELF1 = ELF1 (Homo sapiens, UniProt P32519 1-619)
# Chain of ELF1 (P32519 whole entry): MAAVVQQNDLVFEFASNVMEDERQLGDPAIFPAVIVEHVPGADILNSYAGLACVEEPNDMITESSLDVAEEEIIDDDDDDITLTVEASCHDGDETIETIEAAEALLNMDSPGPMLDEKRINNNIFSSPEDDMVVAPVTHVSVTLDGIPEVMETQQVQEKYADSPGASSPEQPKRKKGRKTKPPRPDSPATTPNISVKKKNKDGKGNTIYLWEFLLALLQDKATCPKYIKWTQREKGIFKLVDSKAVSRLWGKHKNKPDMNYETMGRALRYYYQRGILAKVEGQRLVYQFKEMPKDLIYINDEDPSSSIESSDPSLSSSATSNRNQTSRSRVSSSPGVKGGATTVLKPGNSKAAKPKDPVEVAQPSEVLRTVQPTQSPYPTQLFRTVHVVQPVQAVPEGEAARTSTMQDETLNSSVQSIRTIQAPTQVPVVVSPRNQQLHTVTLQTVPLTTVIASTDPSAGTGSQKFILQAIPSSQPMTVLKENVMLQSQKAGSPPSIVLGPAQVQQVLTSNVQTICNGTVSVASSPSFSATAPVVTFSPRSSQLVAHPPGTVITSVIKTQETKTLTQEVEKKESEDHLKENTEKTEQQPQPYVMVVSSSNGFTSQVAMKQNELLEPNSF
# In short: as §1
# EHF = molecular target: T2, EHF (Homo sapiens, UniProt Q9NZC4 1-300)
# T2 sequence: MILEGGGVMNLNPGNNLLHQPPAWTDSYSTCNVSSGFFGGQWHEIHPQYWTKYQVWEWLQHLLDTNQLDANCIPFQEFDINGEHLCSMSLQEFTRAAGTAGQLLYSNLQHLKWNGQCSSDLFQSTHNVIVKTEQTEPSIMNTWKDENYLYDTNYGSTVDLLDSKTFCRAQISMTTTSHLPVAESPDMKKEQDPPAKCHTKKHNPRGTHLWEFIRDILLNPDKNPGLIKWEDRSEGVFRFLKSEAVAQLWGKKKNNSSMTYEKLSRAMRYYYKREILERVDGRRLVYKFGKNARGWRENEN
# In short: as §1
# ETV5 = ETV5 (Homo sapiens, UniProt P41161 1-510)
# Chain of ETV5 (P41161 whole entry): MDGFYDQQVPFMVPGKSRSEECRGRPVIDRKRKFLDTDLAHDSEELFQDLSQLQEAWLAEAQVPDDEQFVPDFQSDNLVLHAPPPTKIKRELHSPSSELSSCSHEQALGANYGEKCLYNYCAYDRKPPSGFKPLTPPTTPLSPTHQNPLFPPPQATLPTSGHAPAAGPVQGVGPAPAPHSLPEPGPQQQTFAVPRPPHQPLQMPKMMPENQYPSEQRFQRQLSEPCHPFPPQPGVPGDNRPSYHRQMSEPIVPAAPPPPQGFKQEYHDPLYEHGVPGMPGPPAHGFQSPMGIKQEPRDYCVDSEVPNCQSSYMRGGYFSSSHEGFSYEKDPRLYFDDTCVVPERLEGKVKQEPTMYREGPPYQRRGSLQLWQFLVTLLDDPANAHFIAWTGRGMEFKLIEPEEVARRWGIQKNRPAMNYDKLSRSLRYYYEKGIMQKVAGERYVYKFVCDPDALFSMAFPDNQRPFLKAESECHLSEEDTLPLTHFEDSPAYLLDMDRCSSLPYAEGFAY
# In short: as §1
# ELK4 = molecular target: T3, ELK4 (Homo sapiens, UniProt P28324-2 1-405)
# T3 sequence: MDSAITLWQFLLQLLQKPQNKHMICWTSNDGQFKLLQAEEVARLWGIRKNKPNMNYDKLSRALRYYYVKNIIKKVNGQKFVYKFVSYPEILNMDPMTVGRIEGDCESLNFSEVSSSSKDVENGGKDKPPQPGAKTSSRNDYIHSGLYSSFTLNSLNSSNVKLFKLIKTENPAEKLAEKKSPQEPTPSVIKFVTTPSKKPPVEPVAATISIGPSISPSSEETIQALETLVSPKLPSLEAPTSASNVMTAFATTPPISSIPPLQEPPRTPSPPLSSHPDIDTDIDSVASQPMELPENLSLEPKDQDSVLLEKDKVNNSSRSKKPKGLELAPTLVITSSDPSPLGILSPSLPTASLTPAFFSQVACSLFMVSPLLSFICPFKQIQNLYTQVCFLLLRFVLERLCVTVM
# In short: as §1
# ETV2 = molecular target: T4, ETV2 (Homo sapiens, UniProt O00321 1-342)
# T4 sequence: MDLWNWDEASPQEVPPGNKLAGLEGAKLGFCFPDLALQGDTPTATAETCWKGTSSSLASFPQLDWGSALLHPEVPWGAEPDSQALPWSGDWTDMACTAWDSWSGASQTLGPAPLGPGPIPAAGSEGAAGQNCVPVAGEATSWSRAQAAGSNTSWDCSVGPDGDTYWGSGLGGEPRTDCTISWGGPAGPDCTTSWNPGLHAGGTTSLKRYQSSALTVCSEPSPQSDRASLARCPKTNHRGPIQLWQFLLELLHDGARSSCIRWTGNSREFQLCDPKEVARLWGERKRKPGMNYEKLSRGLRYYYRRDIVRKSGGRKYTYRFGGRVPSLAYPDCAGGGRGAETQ
# In short: as §1
# ELF3 = molecular target: T5, ELF3 (Homo sapiens, UniProt P78545 1-371)
# T5 sequence: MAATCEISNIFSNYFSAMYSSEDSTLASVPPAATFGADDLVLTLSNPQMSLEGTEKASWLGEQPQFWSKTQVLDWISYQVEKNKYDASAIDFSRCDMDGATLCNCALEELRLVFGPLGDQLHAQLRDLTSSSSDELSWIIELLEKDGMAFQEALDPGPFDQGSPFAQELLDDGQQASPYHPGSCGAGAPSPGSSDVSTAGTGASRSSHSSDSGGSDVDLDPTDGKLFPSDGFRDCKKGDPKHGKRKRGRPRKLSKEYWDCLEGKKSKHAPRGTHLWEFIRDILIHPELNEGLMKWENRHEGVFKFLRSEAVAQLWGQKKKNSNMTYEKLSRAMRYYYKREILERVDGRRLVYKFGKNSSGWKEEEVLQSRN
# In short: as §1
# ERF = molecular target: T6, ERF (Homo sapiens, UniProt P50548 1-548)
# T6 sequence: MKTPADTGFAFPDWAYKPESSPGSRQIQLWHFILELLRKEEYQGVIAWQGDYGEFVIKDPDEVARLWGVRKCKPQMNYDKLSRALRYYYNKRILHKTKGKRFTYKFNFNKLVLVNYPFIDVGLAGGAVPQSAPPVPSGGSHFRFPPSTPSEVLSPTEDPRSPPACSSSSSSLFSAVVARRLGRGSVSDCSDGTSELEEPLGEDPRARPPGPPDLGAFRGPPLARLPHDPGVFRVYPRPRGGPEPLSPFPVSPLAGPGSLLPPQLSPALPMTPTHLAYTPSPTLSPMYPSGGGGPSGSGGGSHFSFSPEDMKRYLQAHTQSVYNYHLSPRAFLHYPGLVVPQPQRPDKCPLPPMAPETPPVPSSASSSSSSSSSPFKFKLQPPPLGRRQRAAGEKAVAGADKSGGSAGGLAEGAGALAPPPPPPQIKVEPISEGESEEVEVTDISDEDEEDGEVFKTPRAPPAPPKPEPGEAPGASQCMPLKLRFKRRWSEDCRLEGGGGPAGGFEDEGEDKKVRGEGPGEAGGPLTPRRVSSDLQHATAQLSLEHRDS
# In short: as §1
# ETV3L = molecular target: T7, ETV3L (Homo sapiens, UniProt Q6ZN32 1-361)
# T7 sequence: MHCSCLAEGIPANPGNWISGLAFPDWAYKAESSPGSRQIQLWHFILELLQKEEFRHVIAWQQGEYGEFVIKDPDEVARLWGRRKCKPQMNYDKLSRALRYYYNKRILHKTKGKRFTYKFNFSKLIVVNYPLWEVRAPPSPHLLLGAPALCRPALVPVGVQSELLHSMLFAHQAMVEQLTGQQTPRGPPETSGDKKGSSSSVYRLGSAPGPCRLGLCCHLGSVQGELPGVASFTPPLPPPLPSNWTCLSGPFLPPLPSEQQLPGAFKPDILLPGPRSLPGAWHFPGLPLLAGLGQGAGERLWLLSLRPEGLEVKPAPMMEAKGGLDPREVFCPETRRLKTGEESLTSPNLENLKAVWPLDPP
# In short: as §1
# ETS2 = molecular target: T8, ETS2 (Homo sapiens, UniProt P15036 1-469)
# T8 sequence: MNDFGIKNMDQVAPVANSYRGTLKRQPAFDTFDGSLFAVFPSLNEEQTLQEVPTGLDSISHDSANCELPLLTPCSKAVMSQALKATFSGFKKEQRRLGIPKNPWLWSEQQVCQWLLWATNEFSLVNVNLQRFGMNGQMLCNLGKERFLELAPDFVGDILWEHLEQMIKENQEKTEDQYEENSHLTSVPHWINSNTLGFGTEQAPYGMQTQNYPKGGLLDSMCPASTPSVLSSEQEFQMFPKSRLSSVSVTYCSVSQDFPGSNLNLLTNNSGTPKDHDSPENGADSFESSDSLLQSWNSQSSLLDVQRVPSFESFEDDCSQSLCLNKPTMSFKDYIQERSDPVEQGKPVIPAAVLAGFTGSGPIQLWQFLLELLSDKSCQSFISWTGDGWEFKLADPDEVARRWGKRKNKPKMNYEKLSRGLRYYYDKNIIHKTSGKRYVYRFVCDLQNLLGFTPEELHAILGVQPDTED
# In short: as §1
# ETV7 = molecular target: T9, ETV7 (Homo sapiens, UniProt Q9Y603 1-341)
# T9 sequence: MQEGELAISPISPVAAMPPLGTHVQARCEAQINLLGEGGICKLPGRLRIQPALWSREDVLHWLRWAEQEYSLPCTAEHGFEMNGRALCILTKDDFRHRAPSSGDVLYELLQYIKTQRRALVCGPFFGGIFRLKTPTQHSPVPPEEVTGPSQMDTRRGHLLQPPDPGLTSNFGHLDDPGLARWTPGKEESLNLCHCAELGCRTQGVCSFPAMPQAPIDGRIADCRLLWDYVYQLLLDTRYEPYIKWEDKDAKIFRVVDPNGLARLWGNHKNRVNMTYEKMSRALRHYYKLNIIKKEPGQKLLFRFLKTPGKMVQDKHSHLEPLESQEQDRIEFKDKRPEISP
# In short: as §1
# ETV3 = molecular target: T10, ETV3 (Homo sapiens, UniProt P41162-2 1-143)
# T10 sequence: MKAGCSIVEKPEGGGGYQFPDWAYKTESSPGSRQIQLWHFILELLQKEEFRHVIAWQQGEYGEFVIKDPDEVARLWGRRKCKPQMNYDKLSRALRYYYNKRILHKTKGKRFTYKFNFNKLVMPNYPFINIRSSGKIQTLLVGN
# In short: as §1
# ETV6 = ETV6 (Homo sapiens, UniProt P41212 1-452)
# Chain of ETV6 (P41212 whole entry): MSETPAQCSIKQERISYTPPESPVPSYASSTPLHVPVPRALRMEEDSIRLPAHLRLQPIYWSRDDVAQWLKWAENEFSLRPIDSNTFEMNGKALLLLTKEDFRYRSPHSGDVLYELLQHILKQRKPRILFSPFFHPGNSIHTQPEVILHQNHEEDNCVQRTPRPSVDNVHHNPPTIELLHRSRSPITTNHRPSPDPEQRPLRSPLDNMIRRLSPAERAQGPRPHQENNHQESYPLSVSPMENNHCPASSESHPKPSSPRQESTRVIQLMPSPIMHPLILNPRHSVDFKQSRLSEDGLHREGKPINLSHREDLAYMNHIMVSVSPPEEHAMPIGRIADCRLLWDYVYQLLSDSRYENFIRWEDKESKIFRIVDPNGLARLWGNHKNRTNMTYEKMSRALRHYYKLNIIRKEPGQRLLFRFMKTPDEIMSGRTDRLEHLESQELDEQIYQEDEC
# In short: as §1
sequence,measurement,setting,value
TCAAGC,binding signal,ERG,"1.01 fold enrichment (6-mer frequency, TF over GST control)"
same,binding signal,ELF1,"1 fold enrichment (6-mer frequency, TF over GST control)"
same,binding signal,EHF,"1.01 fold enrichment (6-mer frequency, TF over GST control)"
same,binding signal,ETV5,"1.02 fold enrichment (6-mer frequency, TF over GST control)"
same,binding signal,ELK4,"1.01 fold enrichment (6-mer frequency, TF over GST control)"
same,binding signal,ETV2,"1.09 fold enrichment (6-mer frequency, TF over GST control)"
same,binding signal,ELF3,"1.04 fold enrichment (6-mer frequency, TF over GST control)"
same,binding signal,ERF,"1.06 fold enrichment (6-mer frequency, TF over GST control)"
same,binding signal,ETV3L,"1.08 fold enrichment (6-mer frequency, TF over GST control)"
same,binding signal,ETS2,"1 fold enrichment (6-mer frequency, TF over GST control)"
same,binding signal,ETV7,"1.04 fold enrichment (6-mer frequency, TF over GST control)"
same,binding signal,ETV3,"1.08 fold enrichment (6-mer frequency, TF over GST control)"
same,binding signal,ETV6,"1.03 fold enrichment (6-mer frequency, TF over GST control)"
